# Assay results: PubChem BioAssay (NCI)
# About 83,000 compounds went through this panel and 20% of them were active in at least one assay; those are over-represented in the sample as a whole.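 Cell lines were cultured in 96-well plates, exposed to a single compound concentration, and assessed for percent growth 48 hours later.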 A number with no mark means an inactive call. Calls of active or inactive are those of the source. The calls were made as follows: active = growth percent below 10; inactive = the rest.
# Experiments:
# Test in all cases: NCI-60 one-dose screen, 48 h (100 = growth as untreated, 0 = no growth, -100 = all killed)
# NCI-H226 lung = conditions: 10 µM
# NCI-H322M lung = conditions: 10 µM
# HOP-62 NSCLC = conditions: 10 µM
# NCI-H460 lung = conditions: 10 µM
# 786-0 renal = conditions: 10 µM
# COLO 205 colon = conditions: 10 µM
# DU-145 prostate = conditions: 10 µM
# SF-268 CNS = conditions: 10 µM
# SF-295 CNS = conditions: 10 µM
# SF-539 CNS = conditions: 10 µM
# HCT-15 colon = conditions: 10 µM
# SNB-75 CNS = conditions: 10 µM
# SNB-19 CNS = conditions: 10 µM
# U251 CNS = conditions: 10 µM
# PC-3 prostate = conditions: 10 µM
# EKVX NSCLC = conditions: 10 µM
# UO-31 renal = conditions: 10 µM
# ACHN renal = conditions: 10 µM
# CCRF-CEM leukemia = conditions: 10 µM
# HL-60(TB) leukemia = conditions: 10 µM unless noted
smiles,measurement,setting,value
COc1cc(OC)c(S(=O)(=O)N(CCCl)CCCl)cc1C(=O)/C=C/c1ccc(Cl)cc1,growth,NCI-H226 lung,78.9%
same,growth,NCI-H322M lung,71.9%
same,growth,HOP-62 NSCLC,91.7%
same,growth,NCI-H460 lung,77.7%
same,growth,786-0 renal,64.4%
same,growth,COLO 205 colon,101%
same,growth,DU-145 prostate,68.8%
same,growth,SF-268 CNS,73.2%
same,growth,SF-295 CNS,88.7%
same,growth,SF-539 CNS,51.3%
same,growth,HCT-15 colon,31.6%
same,growth,SNB-75 CNS,37.8%
same,growth,SNB-19 CNS,65.2%
same,growth,U251 CNS,55.1%
same,growth,PC-3 prostate,70.3%
same,growth,EKVX NSCLC,85.5%
same,growth,UO-31 renal,66.9%
same,growth,ACHN renal,65.3%
same,growth,CCRF-CEM leukemia,16.4%
COc1ccc(-c2nc3cc(Cl)c(Cl)cc3n2CC(=O)N=Nc2c(O)[nH]c3ccc(Cl)cc23)cc1,growth,HL-60(TB) leukemia,59.7%
CCOC(=O)c1c(NCC(=O)Nc2cccc(Cl)c2)sc2c1CCCC2,growth,HL-60(TB) leukemia,90.8%
Cc1ccc(C(=O)Nc2ccc(CNCCN3CCOCC3)c(C(F)(F)F)c2)cc1C#Cc1cnc2cccnn12,growth,HL-60(TB) leukemia,-21.3% (active)
C#C[C@]1(O)CC[C@H]2[C@@H]3CC=C4c5sc(C6CCOCC6)nc5CC[C@]4(C)[C@H]3CC[C@@]21C,growth,HL-60(TB) leukemia,56.7%
CCCCCc1ccc(S(=O)(=O)Nc2cccc(-c3csc(NC(=O)CCCCCN4CCN(CCO)CC4)n3)c2)cc1,growth,HL-60(TB) leukemia,63.4%
O=C(NNc1nc2cc(F)c(F)cc2n2cccc12)c1cccnn1,growth,HL-60(TB) leukemia,-2.31% (active)
Cc1nn(-c2ccccc2)cc1/C=N/Nc1nc(Nc2ccccc2)nc(Nc2ccc(S(N)(=O)=O)cc2)n1,growth,HL-60(TB) leukemia,4% (active)
CCOc1ccccc1NC1=C(Cl)C(=O)c2nc(C)ccc2C1=O,growth,HL-60(TB) leukemia,-36.8% (active)
O=C(CSc1nc2ccccc2c(=O)n1-c1ccccc1)Nc1cccc(C(=O)/C=C/c2ccccc2Cl)c1,growth,HL-60(TB) leukemia,108%
C[C@@H]1OCC2(CCN(c3cnc(C(=O)Nc4cc(F)cc5cccnc45)cn3)CC2)[C@@H]1N,growth,HL-60(TB) leukemia,20.4%
O=C1[C@H]2Cc3c([nH]c4ccccc34)[C@@H](c3ccc(Br)cc3)N2C(=O)CN1C1CCN(CC2CCCCC2)CC1,growth,HL-60(TB) leukemia,-70.6% (active)
CCN(CC)CCCC(C)NCC(=O)NC(c1ccc2c(c1)OCO2)c1cc(Cl)c2cccnc2c1O (centres undefined),growth,HL-60(TB) leukemia,7.29% (active)
CN1CCN(Cc2ccc(NC(=O)c3cncc(C#Cc4[nH]nc5ncncc45)c3)cc2C(F)(F)F)CC1,growth,HL-60(TB) leukemia,21.5%
CCOC(=O)c1c(Nc2ccccc2)nn2c(-c3ccc(OC)c(OC)c3)ccnc12,growth,HL-60(TB) leukemia,43.3%
O=c1[nH]c(CCl)nc2c1cnn2-c1ccccc1,growth,HL-60(TB) leukemia,109%
C=C(C=O)[C@@H]1CC[C@]2(CO)CC[C@]3(C)[C@H](CC[C@@H]4[C@@]5(C)CCCNC(C)(C)[C@@H]5CC[C@]43C)[C@@H]12,growth,HL-60(TB) leukemia,-10.2% (active)
NC(=O)c1cc(-c2ccc3ncnc(N4CCc5cc(F)c(Cl)cc54)c3c2)cnc1N,growth,HL-60(TB) leukemia,-4.97% (active)
CC1(C)[C@@H](O)CC[C@]2(C)[C@H]3CC[C@@H]4[C@H]5[C@H](C(=O)/C=C\c6ccncc6)CC[C@]5(O)CC[C@@]4(C)[C@]3(C)CC[C@@H]12,growth,HL-60(TB) leukemia,26.4%
O=C(/C=C/c1cccc(Br)c1)c1cccc(OCCCCOc2cccc(C(=O)/C=C/c3cccc(Br)c3)c2)c1,growth,HL-60(TB) leukemia,95.3%
O=C(Nc1cccc(C(F)(F)F)c1)N1CCN(c2cc(-c3cn(-c4ccccc4)nc3-c3cccc(O)c3)ccn2)CC1,growth,HL-60(TB) leukemia,20.9%
CC1(C)[C@@H](O)CC[C@]2(C)[C@H]3CC[C@@H]4[C@H]5[C@H](C(=O)/C=C\c6ccc([N+](=O)[O-])cc6)CC[C@]5(O)CC[C@@]4(C)[C@]3(C)CC[C@@H]12,growth,HL-60(TB) leukemia,27.9%
O=C(NCCCCCCNC(=O)c1c2c(nc3ccccc13)-c1cccnc1SC2)c1c2c(nc3ccccc13)-c1cccnc1SC2,growth,HL-60(TB) leukemia,24%
Fc1cc(F)cc(NNC(=S)c2ccccc2)c1,growth,HL-60(TB) leukemia,30.5%
COc1cc(/C=N/NC(=O)c2cn(C3CC3)c3c(OC)c(N4CC5CCCNC5C4)c(F)cc3c2=O)ccc1O (centres undefined),growth,HL-60(TB) leukemia,-40.3% (active)
O=S(=O)(Oc1ccc(-c2cn3ccsc3n2)cc1)c1cccc(C(F)(F)F)c1,growth,HL-60(TB) leukemia,101%
COc1cc(/C=N/Nc2ccnc3cc(Cl)ccc23)cc(OC)c1O,growth,HL-60(TB) leukemia,-44.6% (active)
C#Cc1nc(C2=C(C)C(O)/C(=N/O)C2)cs1 (centres undefined),growth,HL-60(TB) leukemia,-37.9% (active)
C/C(=C(/c1ccc(Cl)cc1)c1ccc(OCCN)cc1)c1ccc(C)cc1,growth,HL-60(TB) leukemia,102%
CCCN1C=C/C(=C\C(=O)n2ccc3ccccc32)c2ccccc21,growth,HL-60(TB) leukemia,87.4%
O=C(Nc1ccc2c(ccn2Cc2ccccn2)c1)c1ccnnc1,growth,HL-60(TB) leukemia,145%
COc1ccc(/C=N/NC(=O)CSc2nc(-c3cnccn3)cc(-c3cccs3)c2C#N)cc1OC,growth,HL-60(TB) leukemia,101%
CC(=O)Nc1cccc(Nc2nc(N[C@H](C)c3ccccc3)c3ccccc3n2)c1,growth,HL-60(TB) leukemia,13.6%
CC(O)c1cc2ccccc2c(=O)o1 (centres undefined),growth,HL-60(TB) leukemia,102%
COc1ccc2c(c1)Oc1nc(N)c(C#N)c(N)c1C2Sc1ccc(C)cc1 (centres undefined),growth,HL-60(TB) leukemia,-22.3% (active)
CC1(C)CC[C@]2(C(=O)N3CCCN(CC#N)CC3)CC[C@]3(C)C(=CC[C@@H]4[C@@]5(C)CC[C@H](O)C(C)(C)[C@@H]5CC[C@]43C)[C@H]2C1,growth,HL-60(TB) leukemia,-15.9% (active)
Cc1ccc(C(=O)CSc2nnc(-c3ccc(-c4ccc(Cl)cc4)nc3C)o2)cc1,growth,HL-60(TB) leukemia,103%
O=S(=O)(Nc1ccc(I)cc1Cl)c1ccc(-c2cnc(C3CC3)o2)cc1,growth,HL-60(TB) leukemia,9.69% (active)
CCNC(=O)N1CCc2cc(OC)c(OCCc3ccc(OC)nc3)cc2C1c1ccc(C)cc1C (centres undefined),growth,HL-60(TB) leukemia,8.48% (active)
COc1ccc2[nH]cc(/C=N/Nc3ccnc4cc(Cl)ccc34)c2c1,growth,HL-60(TB) leukemia,-56.1% (active)
CNC(=O)c1cc(Oc2ccc3nc(NC(=O)c4cccc(C(F)(F)F)c4)sc3c2)ccn1,growth,HL-60(TB) leukemia,143%
CCc1ccc(NC(=O)N[C@@H](Cc2cccc(C)c2)C(=O)N[C@@H]2C(=O)N3CCC[C@H]3C(=O)N3CCCC[C@H]3C(=O)N[C@@H](CO)C(=O)N3C[C@H](C)C[C@H]3C(=O)O[C@H]2C)c(F)c1,growth,HL-60(TB) leukemia,15.8%
NS(=O)(=O)c1ccc(-n2cc(CN3CCCCC3)nn2)cc1,growth,HL-60(TB) leukemia,101%
COCCOc1ccc2ncc(C#Cc3cncc(C(=O)Nc4ccc(CN5CCN(C)CC5)c(C(F)(F)F)c4)c3)n2n1,growth,HL-60(TB) leukemia,16.7%
COc1ccc(-c2nn(-c3ccc(S(C)(=O)=O)cc3)cc2/C=N/O)cc1,growth,HL-60(TB) leukemia,103%
Cn1cc(-c2nnc(N)nc2-c2c[nH]c3ccc(F)cc23)c2cc(Br)ccc21,growth,HL-60(TB) leukemia,-20.7% (active)
C=CCn1c(SCC(=O)Nc2ccc(OC)cc2)nnc1-c1ccc(Cl)cc1,growth,HL-60(TB) leukemia,78%
CCNC(=O)N1CCc2cc(OC)c(OCCc3ccc(OC)c(N)c3)cc2C1c1ccc(C)cc1C (centres undefined),growth,HL-60(TB) leukemia,16.5%
COc1ccc(CCN2C(=O)/C(=C/c3nc(CO)cs3)SC2=S)cc1,growth,HL-60(TB) leukemia,59.4%
O=C(CN1CCOCC1)NNc1ncnc2ccccc12,growth,HL-60(TB) leukemia,53%
COc1cc(/C=C/C(=O)c2ccc(Cl)cc2)ccc1Oc1nc(NCCO)nc(N2CCOCC2)n1,growth,HL-60(TB) leukemia,93.7%
CCOC(=O)C(=O)CC(=O)N1C(=S)NC(=O)C1CC(C)C (centres undefined),growth,HL-60(TB) leukemia,111%
CCO/C=N/C1=C(C#N)C(c2ccc(OC)cc2)c2sc3c(CC)cccc3c2O1 (centres undefined),growth,HL-60(TB) leukemia,9.99% (active)
C=C(C)[C@@H]1CC[C@]2(COP(=O)(OCC)OCC)CC[C@]3(C)[C@H](CC[C@@H]4[C@@]5(C)CC[C@H](OP(=O)(OCC)OCC)C(C)(C)[C@@H]5CC[C@]43C)[C@@H]12,growth,HL-60(TB) leukemia,16.2%
O=C(CCn1cc[n+](CC(=O)c2ccc(-c3ccccc3)cc2)c1)Nc1cccc2cccnc12,growth,HL-60(TB) leukemia,13.9%
Cc1nn(-c2ccccc2)c2nc(CCl)[nH]c(=O)c12,growth,HL-60(TB) leukemia,33.1%
Nc1ccc(Nc2ncnc3sc4c(c23)CCN(Cc2ccccc2)C4)cc1,growth,HL-60(TB) leukemia,102%
COc1ccc2c(c1)c(-c1nnc(N)nc1-c1c[nH]c3ccc(F)cc13)cn2C,growth,HL-60(TB) leukemia,-0.122% (active)
OC1CCN(CCCOc2c3ccccc3nc3c2oc2ccc(Cl)cc23)CC1,growth,HL-60(TB) leukemia,14.4%
C=CCn1c(SCC(=O)Nc2ccc(C(=O)/C=C/c3ccc(Cl)cc3)cc2)nnc1-c1c[nH]c2ccccc12,growth,HL-60(TB) leukemia,87.5%
O=C1c2c(c3c4cc(Br)ccc4[nH]c3c3ccc4ccccc4c23)C(=O)N1CCO,growth,HL-60(TB) leukemia,96.7%
Cn1ccnc1C(=O)/C=C/c1ccc(CNC(=O)c2ccc(S(F)(F)(F)(F)F)cc2)cc1,growth,HL-60(TB) leukemia,-4.98% (active)
Oc1ccc(CSc2nnc(-c3ccc(Oc4ccccc4)cc3)n2-c2ccccc2)c2cccnc12,growth,HL-60(TB) leukemia,10.1%
Nc1cc(-c2c[nH]c3ccccc23)nc2cc(-c3c[nH]c4ccccc34)nn12,growth,HL-60(TB) leukemia,40.1%
N[C@@H](Cc1cn(-c2ccnc3ccccc23)nn1)C(=O)O,growth,HL-60(TB) leukemia,110%
CNC(=O)c1cc(-c2ccc(NS(=O)(=O)c3ccc(C)cc3)cc2)nc2cccnc12,growth,HL-60(TB) leukemia,113%
CN1CCN(Cc2ccc(NC(=O)c3cncc(C#Cc4cnc5ccc(NC6CCOCC6)nn45)c3)cc2C(F)(F)F)CC1,growth,HL-60(TB) leukemia,-45.2% (active)
COc1c([C@@H](CC(C)C)OC(C)=O)ccc2c1C(=O)OCc1cc(C)cc(O)c1O2,growth,HL-60(TB) leukemia,63.7%
C=CC(=O)N1CC=C(c2cc3c(N[C@H](C)c4ccccc4)ncnc3[nH]2)CC1,growth,HL-60(TB) leukemia,104%
CCN1C(=O)N(CC)C2SC(N/N=C/C=C/c3ccccc3OC)=NC21 (centres undefined),growth,HL-60(TB) leukemia,-9.85% (active)
CC[C@]12C=CCN3CC[C@]4(C(=C(C(=O)OC)C1)Nc1cc5c(cc14)[C@@H]1[C@H](O5)[C@@H](O)[C@@]4(CC)CC(C(=O)OC)=C5Nc6cc(O)ccc6[C@@]56CCN1C46)C32 (some centres undefined),growth,HL-60(TB) leukemia,-9.82% (active)
